# Activity calls are given as the source filed them.
# What was measured:
# [1] = test system: Plasmodium falciparum Sir2 (PF13_0152, Sir2A); assay: pfSir2 binders on small-molecule microarrays, primary screen, biochemical, small-molecule microarray, 635 nm fluorescence (AID 1098); settings: small-molecule microarray binding, fluorescence 635 nm; higher = more signal;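 also: score merges spot fluorescence intensity with its signal-to-noise ratio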
# [2] = small-molecule microarray binders of probe aDKK1, primary screen, biochemical, biotinylated probe, 635/667 nm fluorescence (AID 1099); settings: higher = more signal;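 also: score merges 667nm spot fluorescence with signal to noise across triplicate slides; reference of the scale not given here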
# [3] = small-molecule microarray binders of probe aCHRDL2, primary screen, biochemical, biotinylated probe, 635/667 nm fluorescence (AID 1100); settings: higher = more signal
# [4] = splicing luciferase reporter signal modulators, primary screen, spliceosome inhibition project, cell-based, HEK293, splice +/- reporter (AID 1101); settings: luminescence, 24 h, higher = more signal, called active from +8 up or from −8 down;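 also: HEK293 cells carrying a splicing-competent luciferase reporter gene; test concentration not given here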
# [5] = molecular target: Fibroblast growth factor 10 (Homo sapiens) (UniProt O15520); assay: FGF10 binders on small-molecule microarrays, primary screen, biochemical, small-molecule microarray, 635 nm fluorescence (AID 1102); settings: FGF10 binding, fluorescence 635 nm, higher = more signal
# [6] = test system: glycogen synthase kinase-3 (GSK3A per assay name; protocol says GSK3B); assay: GSK3 binders on small-molecule microarrays, primary screen, biochemical, small-molecule microarray, 635 nm fluorescence, GSK3A (AID 1103); settings: small-molecule microarray binding, fluorescence 635 nm; higher = more signal; also: the record names both GSK3A and GSK3B
# [7] = molecular target: Epidermal growth factor receptor (Homo sapiens) (UniProt P00533); assay: EGFR binders on small-molecule microarrays, primary screen, biochemical, small-molecule microarray, 635 nm fluorescence (AID 1104); settings: EGFR binding, higher = more signal;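 also: score merges 667 nm emission intensity with spot signal to noise over triplicate slides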
# [8] = molecular target: Follistatin-related protein 3 (Homo sapiens) (UniProt O95633); assay: FSTL3 binders on small-molecule microarrays, primary screen, biochemical, small-molecule microarray, 635 nm fluorescence (AID 1105); settings: FSTL3 binding, higher = more signal;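 also: score merges emission near 667 nm and signal to noise per printed spot across three slides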
# [9] = molecular target: Dickkopf-related protein 1 (Homo sapiens) (UniProt O94907); assay: DKK1 binders on small-molecule microarrays, primary screen, biochemical, small-molecule microarray, 635 nm fluorescence scan (AID 1106); settings: DKK1 binding, higher = more signal;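 also: score merges emission near 667 nm with signal to noise over three replicate slides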
# [10] = test system: Inhibin beta A chain (activin A); assay: INHBA (activin A) binders on microarrays, primary screen, biochemical, small-molecule microarray, 635 nm fluorescence scan (AID 1107); settings: small-molecule microarray binding, higher = more signal;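 also: mouse activin A protein probed at 4.33 µg/mL on printed slides; score merges bound-protein fluorescence near 667 nm with spot signal-to-noise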
# Epidermal growth factor receptor (Homo sapiens), sequence (P00533 whole entry, looked up): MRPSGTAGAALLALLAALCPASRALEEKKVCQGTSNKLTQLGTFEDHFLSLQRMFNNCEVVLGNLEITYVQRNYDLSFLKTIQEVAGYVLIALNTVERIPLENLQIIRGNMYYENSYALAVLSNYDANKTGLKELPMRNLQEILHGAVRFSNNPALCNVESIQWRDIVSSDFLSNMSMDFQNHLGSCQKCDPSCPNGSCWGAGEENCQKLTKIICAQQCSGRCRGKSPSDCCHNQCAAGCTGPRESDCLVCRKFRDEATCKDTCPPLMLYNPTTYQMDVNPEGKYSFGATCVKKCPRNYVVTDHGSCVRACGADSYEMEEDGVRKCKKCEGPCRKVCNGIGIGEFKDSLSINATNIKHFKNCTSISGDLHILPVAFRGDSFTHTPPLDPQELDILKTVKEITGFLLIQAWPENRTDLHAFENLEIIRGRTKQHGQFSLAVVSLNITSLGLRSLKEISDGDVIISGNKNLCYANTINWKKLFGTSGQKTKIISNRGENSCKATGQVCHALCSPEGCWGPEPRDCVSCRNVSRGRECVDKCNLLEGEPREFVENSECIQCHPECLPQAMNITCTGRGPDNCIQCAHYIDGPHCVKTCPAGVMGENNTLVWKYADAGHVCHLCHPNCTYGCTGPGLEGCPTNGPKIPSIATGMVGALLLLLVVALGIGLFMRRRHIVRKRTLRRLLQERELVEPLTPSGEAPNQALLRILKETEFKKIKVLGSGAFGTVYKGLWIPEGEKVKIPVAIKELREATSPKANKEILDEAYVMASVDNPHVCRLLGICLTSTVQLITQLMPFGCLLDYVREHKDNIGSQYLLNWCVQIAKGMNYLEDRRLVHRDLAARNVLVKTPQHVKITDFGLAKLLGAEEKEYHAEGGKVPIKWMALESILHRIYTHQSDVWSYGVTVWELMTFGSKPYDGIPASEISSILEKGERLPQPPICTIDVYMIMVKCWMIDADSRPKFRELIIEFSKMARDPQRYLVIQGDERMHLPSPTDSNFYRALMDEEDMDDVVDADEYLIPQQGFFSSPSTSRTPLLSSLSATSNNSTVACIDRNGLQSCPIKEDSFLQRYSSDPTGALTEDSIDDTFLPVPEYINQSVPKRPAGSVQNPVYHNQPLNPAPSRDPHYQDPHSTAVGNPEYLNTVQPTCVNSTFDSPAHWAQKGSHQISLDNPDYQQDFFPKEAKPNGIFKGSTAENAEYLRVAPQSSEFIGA
# Fibroblast growth factor 10 (Homo sapiens), sequence (O15520 whole entry, looked up): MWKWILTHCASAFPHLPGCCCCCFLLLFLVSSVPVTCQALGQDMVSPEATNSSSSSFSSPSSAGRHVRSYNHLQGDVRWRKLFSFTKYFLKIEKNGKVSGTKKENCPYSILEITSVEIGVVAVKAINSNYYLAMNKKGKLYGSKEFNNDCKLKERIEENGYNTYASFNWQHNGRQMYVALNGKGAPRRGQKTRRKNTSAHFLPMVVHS
# Follistatin-related protein 3 (Homo sapiens), sequence (O95633 whole entry, looked up): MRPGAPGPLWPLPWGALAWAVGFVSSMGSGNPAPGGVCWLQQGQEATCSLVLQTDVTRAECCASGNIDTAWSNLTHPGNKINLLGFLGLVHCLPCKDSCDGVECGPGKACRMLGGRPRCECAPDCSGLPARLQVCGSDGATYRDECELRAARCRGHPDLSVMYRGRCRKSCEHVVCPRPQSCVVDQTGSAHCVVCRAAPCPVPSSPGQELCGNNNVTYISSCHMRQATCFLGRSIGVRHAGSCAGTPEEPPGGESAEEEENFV
# Dickkopf-related protein 1 (Homo sapiens), sequence (O94907 whole entry, looked up): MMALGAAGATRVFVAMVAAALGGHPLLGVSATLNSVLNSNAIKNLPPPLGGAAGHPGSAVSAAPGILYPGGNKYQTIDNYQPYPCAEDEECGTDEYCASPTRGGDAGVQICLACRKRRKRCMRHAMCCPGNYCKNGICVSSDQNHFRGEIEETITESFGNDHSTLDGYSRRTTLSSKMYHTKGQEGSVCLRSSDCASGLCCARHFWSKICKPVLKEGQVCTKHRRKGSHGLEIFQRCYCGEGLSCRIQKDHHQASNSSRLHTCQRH
SMILES,composite z-score [1],composite z-score [2],composite z-score [3],z-score [4],composite z-score [5],composite z-score [6],composite z-score [7],composite z-score [8],composite z-score [9],composite z-score [10]
Cc1nc2cc(Br)ccc2c(=O)o1,-0.319,-0.0717,-0.267,0.502 (inactive),0.543,0.778,0.427,0.846,0.436,0.435
O=C(CS)NCCCCCCNC(=O)[C@@H]1C[C@@H]2C(=O)N[C@@H](Cc3ccccc3)C(=O)N2[C@@H]1c1cccc(OCCO)c1,1.5,-0.367,0.594,0.528 (inactive),1.32,1.34,0.557,1.26,0.859,0.382
CC(C)C(O)C1C=CC2C(=O)NC(=O)C2N1Nc1ccc(Cl)cc1Cl (stereo not given),0.686,1.2,1.37,1.54 (inactive),-0.0826,-0.234,-0.0718,-0.265,-0.939,1.47
COC(=O)[C@@]1(CCC(=O)OC(C)(C)C)N=C(c2ccc(OCCCO)cc2)O[C@H]1c1ccccc1N=[N+]=[N-],1.13,0.255,0.662,2.6 (inactive),-0.113,-0.0727,-0.336,0.542,0.0186,0.431
CCCC[C@H]1OB(O)C[C@H]2C1=C(COC)Cn1c(=O)n(-c3ccccc3)c(=O)n12,-0.0483,-0.383,-0.738,0.271 (inactive),0.516,0.302,0.54,0.517,0.465,0.95
COC(=O)[C@]1(CCC(=O)OC(C)(C)C)N=C(c2ccc(OCCCO)cc2)O[C@@H]1c1ccccc1CN=[N+]=[N-],1.09,1.09,1.07,-1.03 (inactive),0.432,-0.109,-0.843,-0.307,-0.696,0.26
COCCOC(=O)N1C(=O)[C@@]2(c3cc(C#CCCO)ccc31)[C@H](C(=O)N1CCCCCCC1)[C@H]1C(=O)O[C@H](c3ccccc3)[C@H](c3ccccc3)N1[C@@H]2c1ccc(OCCO)cc1,1.4,2.52,1.49,0.713 (inactive),0.888,0.704,1.59,1.55,1.63,1.67
COc1cc(C(O)C2C=CC3C(=O)NC(=O)C3N2Nc2ccccn2)cc(OC)c1OC (stereo not given),1.18,-0.149,0.418,1.53 (inactive),0.12,0.211,0.635,-0.027,0.336,0.791
Cc1ccc(S[C@]2(C(=O)NCCCN(C)C)CC(=O)N(Cc3cc(C(F)(F)F)cc(C(F)(F)F)c3)[C@@H]2c2ccc(CO)cc2)cc1,-1,-0.214,0.495,0.269 (inactive),-1.11,-0.655,-0.675,0.259,-1.62,0.798
CO[C@H]1O[C@H](CO)[C@@H](OC(=O)Nc2ccc(Oc3ccccc3)cc2)[C@H](OC(=O)Nc2ccc3c(c2)OCO3)[C@H]1OC(=O)Nc1ccc2c(c1)OCO2,1.26,0.86,0.992,-1.61 (inactive),1.33,1.31,0.318,1.2,0.612,0.944
COc1cc(Br)cc(C(O)C2C=CC3C(=O)N(C)C(=O)C3N2N2CCCCC2)c1OC (stereo not given),0.787,0.655,0.895,1.09 (inactive),-0.582,-0.524,-1.23,-1.06,-1.26,0.613
COc1ccc(/C=C/C=O)cc1,-0.166,-0.201,-0.32,-0.903 (inactive),0.188,0.0929,-0.0607,0.679,0.406,0.664
CCCC[C@@H]1C[C@H]1[C@@H](NC(=O)c1ccco1)c1ccc(-c2ccccc2)cc1,-0.338,0.189,0.272,-1.61 (inactive),0.222,0.118,-0.0501,-0.0483,-0.426,0.39
CC(C)CNC(=O)[C@@]1(Cc2ccccc2I)c2ccccc2C(=O)N(C2CCCCC2)[C@H]1c1ccc(CO)cc1,1.53,0.778,1.02,1.14 (inactive),0.51,-0.218,-0.272,0.248,-0.271,0.504
CC(C)C(CO)N1C(=O)[C@@H]2C3C(=O)OCCC/C=C\[C@H]3OC23C=CCN(CCN2CCOCC2)C(=O)[C@@H]13 (stereo not given in full),-0.768,-0.355,-0.45,0.963 (inactive),0.0971,0.0585,-0.203,0.0915,0.284,0.88
O=C1O[C@H](c2ccccc2)[C@H](c2ccccc2)N2[C@H]1[C@@H](C(=O)N1CCCCCCC1)[C@]1(C(=O)Nc3ccc(C#CCCO)cc31)[C@H]2c1ccccc1OCCO,2.26,3.11,1.53,-0.207 (inactive),1.76,1.5,2,1.79,2.76,1.84
C=CCN1C(=O)[C@]2(O[C@H](CCn3cc([C@H](O)c4ccccc4)nn3)[C@@H]([Si](C)(C)c3ccc(OC)cc3)[C@@H]2C)c2cc(N3CCC3=O)ccc21,1.48,-0.29,0.224,-0.619 (inactive),0.864,0.169,0.0043,0.306,0.815,0.619

SMILES,composite z-score [1],composite z-score [2],composite z-score [3],z-score [4],composite z-score [5],composite z-score [6],composite z-score [7],composite z-score [8],composite z-score [9],composite z-score [10]
COCCCNC(=O)[C@]1(CCC(=O)OC(C)(C)C)N=C(c2ccc(OCCCO)cc2)O[C@@H]1c1ccccc1CN=[N+]=[N-],1.42,0.639,0.608,0.378 (inactive),1.41,1.3,-0.504,0.35,-0.299,0.733
COc1cc2c(cc1OC)CN(C(=O)[C@H]1[C@@H]3C(=O)O[C@@H](c4ccccc4)[C@@H](c4ccccc4)N3[C@@H](c3ccc(O)cc3)[C@]13C(=O)Nc1ccccc13)CC2,1.23,-0.0009,-0.123,-0.0299 (inactive),0.708,0.691,-0.0502,-0.276,-0.198,-0.188
CC(C)N1C(=O)[C@@]2(Cc3ccccc31)c1ccccc1C(=O)N(Cc1ccccc1Cl)[C@H]2c1ccc(CO)cc1,0.465,-0.0724,0.621,-1 (inactive),-1,-1.24,-1.25,-0.785,-0.979,0.781
Cc1ccc(S[C@]2(C(=O)NC3CC3)CC(=O)N(Cc3ccccc3)[C@@H]2c2ccc(CO)cc2I)cc1,0.562,0.0491,0.717,-1.21 (inactive),-0.794,-0.281,-1.34,-1.37,-1.59,0.5
CC(=O)NCCCC[C@@H]1NC(=O)[C@@H]2C[C@H](C(=O)NCCCCCNC(=O)CS)[C@H](c3cccc(OCCO)c3)N2C1=O,1.16,-0.394,-0.155,-2.01 (inactive),0.0349,-0.0868,0.724,1.07,1.11,0.337
CCCC[C@@H]1C[C@H]1[C@@H](NC(=O)c1ccccc1)c1ccc(C(=O)OC)cc1,0.798,0.393,1.18,-2.47 (inactive),-0.358,-0.534,-1.38,-0.668,-1.57,1.19
COCCOC(=O)N1C(=O)[C@@]2(c3cc(C#CC4(O)CCCCCC4)ccc31)[C@H](c1ccccc1OCCO)N1[C@H](c3ccccc3)[C@H](c3ccccc3)OC(=O)[C@H]1[C@@H]2C(=O)N1CCN(c2ncccn2)CC1,0.892,0.0468,-0.0635,0.514 (inactive),1.12,1.03,0.484,1.18,0.991,0.244
COC(=O)C(CC#Cc1ccc2c(c1)[C@]1(C(=O)N2)[C@H](C(=O)Nc2nc3ccccc3s2)[C@H]2C(=O)O[C@H](c3ccccc3)[C@H](c3ccccc3)N2[C@@H]1c1ccccc1OCCO)C(=O)OC,1.61,0.473,0.561,1.44 (inactive),0.904,1.24,0.282,0.701,0.193,0.303
COCCOC(=O)N1C(=O)[C@@]2(c3cc(C#CCNC(N)=O)ccc31)[C@H](C(=O)N1CCN(c3ncccn3)CC1)[C@H]1C(=O)O[C@H](c3ccccc3)[C@H](c3ccccc3)N1[C@@H]2c1ccc(OCCO)cc1,1.08,0.223,0.329,-0.729 (inactive),1.01,-0.0506,0.498,1.37,0.204,0.63
CCOC(=O)C[C@H]1[C@H](OC(=O)c2ccc(C(=O)c3ccccc3)cc2)[C@@H](NC(=O)CC(C)C)c2cc(OCCCO)ccc2N1C(=O)c1ccc2ccccc2n1,0.366,-0.0449,-0.399,-0.202 (inactive),0.811,1.25,0.373,1.41,1.09,0.241
CCC[C@@H]1C[C@@]1(CCC)[C@@H](NC(=O)c1ccccc1)c1cccc(Cl)c1,-0.12,2,0.958,0.444 (inactive),0.905,1.09,0.446,0.644,-0.202,1.08
COCCOC(=O)N1C(=O)[C@@]2(c3cc(C#CC4(O)CCCCCC4)ccc31)[C@H](c1ccc(OCCO)cc1)N1[C@H](c3ccccc3)[C@H](c3ccccc3)OC(=O)[C@H]1[C@@H]2C(=O)N1CCN(c2ncccn2)CC1,1,-0.165,0.107,-0.201 (inactive),1.11,1.28,0.334,1.06,0.48,0.0414
O[C@@H](Cc1ccccc1)[C@H]1C2C=CCCC=C2CN1Cc1cccc(Cl)c1 (stereo not given in full),0.77,-0.0422,-0.284,-0.381 (inactive),0.9,1.08,0.231,1.24,0.496,0.296
CN1C(=O)C2C=CC(C(O)c3ccccc3)N(N(c3ccccc3)c3ccccc3)C2C1=O (stereo not given),1.59,0.629,0.632,0.597 (inactive),-0.113,-0.372,0.142,0.455,0.254,1.07
CCOC(=O)C[C@H]1[C@H](OC(=O)c2ccc(C(=O)c3ccccc3)cc2)[C@@H](NC(=O)c2ccccc2)c2cc(OCCCO)ccc2N1C(=O)Cc1ccc(OC)cc1,-0.0032,0.234,0.586,0.0989 (inactive),0.131,0.0916,0.285,0.0514,-0.0269,0.811
CCOC(=O)C[C@H]1[C@H](OC(=O)c2ccc(C(=O)c3ccccc3)cc2)[C@@H](NC(=O)c2ccccc2)c2cc(OCCCO)ccc2N1C(=O)c1ccc2ccccc2n1,0.295,-0.349,-0.267,0.487 (inactive),-0.286,1.05,0.267,0.399,-0.186,-0.136
